The values below come from PubChem BioAssay (EPA / NIEHS).

SMILES strings stand for the structures. The source made the active and inactive calls. Rule for the calls: active = hit-call score of the fitted dose curve at least 0.9, where 1 is the maximum; inactive = score below 0.9.

A short description of the test: CEETOX_H295R_DOC: CeeTox H295R High-throughput Steroidogenesis Assay for DOC (AID 2283439). Conditions: actives raise or lower the signal. The method, boiled down:
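H295R adrenal cells prestimulated 48 h with 10 uM forskolin, then exposed 48 h to test chemical (0.1% DMSO final). Medium 11-deoxycorticosterone extracted with MTBE, quantified by HPLC-MS/MS; bidirectional fit versus DMSO baseline; MTT viability in same wells.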
With `O=S1OC[C@@H]2[C@H](CO1)[C@]1(Cl)C(Cl)=C(Cl)[C@@]2(Cl)C1(Cl)Cl` (stereo partly drawn), the half-maximal activity concentration (AC50) (in general, the concentration giving half of the maximal activity seen) is 16.3 µM (active).
Consider `COc1ccc(N)cc1`, for which the call was inactive.
With `CCOP(=S)(OCC)O/N=C(\C#N)c1ccccc1`, the AC50 was 40.4 µM (active).
